Measured values taken from PubChem BioAssay AID1476 (National Center for Advancing Translational Sciences (NCATS), 2009).
Screen size: about 200,000 compounds; about 4,500 (2.2%) were called active. Another 12% or so got no clear call; they are omitted. The call rests on the fitted dose curve; in most records, active means well fitted inhibition curve with a large enough effect; inconclusive means small, poorly fitted or top-dose-only effect, or effect the other way; inactive means flat fitted curve, though single readings scatter. What follows is part of a selection rich in actives, with near analogues and random picks from the rest. More than one record can exist for a structure, and the calls need not agree.

molecular target: Cruzipain (Trypanosoma cruzi) (UniProt P25779); assay: qHTS Assay for Promiscuous and Specific Inhibitors of Cruzain (without detergent); conditions: purified cruzain, Z-FR-AMC fluorescence, no detergent; further: nearly all actives have a fitted effect of over 40% in size;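 on max response, negative = inhibition: plate controls were enzyme without inhibitor for no effect and buffer without enzyme for full effect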
Sequence (P25779 123-467 limits assumed): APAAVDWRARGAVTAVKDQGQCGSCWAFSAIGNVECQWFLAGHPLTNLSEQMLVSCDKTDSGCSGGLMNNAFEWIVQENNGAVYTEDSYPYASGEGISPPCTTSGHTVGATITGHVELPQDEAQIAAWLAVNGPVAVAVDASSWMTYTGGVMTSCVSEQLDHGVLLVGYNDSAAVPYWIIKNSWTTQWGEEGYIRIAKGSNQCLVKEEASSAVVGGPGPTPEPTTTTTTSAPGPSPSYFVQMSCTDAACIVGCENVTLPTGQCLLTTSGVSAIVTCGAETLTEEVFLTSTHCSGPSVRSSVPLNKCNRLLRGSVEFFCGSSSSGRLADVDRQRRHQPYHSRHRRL
Summary of the method: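 Purified cruzain at 1.5 nM, pre-incubated 15 min with compound at room temperature in 100 mM sodium acetate pH 5.5, 5 mM DTT, 0.00005% Triton X-100. Reaction started with 2 uM Z-FR-AMC; AMC fluorescence increase over 60 s gives rate.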
Potency means the concentration at half of the fitted maximal effect.

| SMILES | max response, negative = inhibition | Potency |
| --- | --- | --- |
| CCOC(=O)c1csc(NC(=O)Nc2cccc(OC)c2)n1 | 8.19% (inactive) |  |
| Cc1ccc(C(=O)CC2(O)C(=O)N(CCc3ccccc3)c3ccc(Br)cc32)cc1 (stereo not drawn) | 7.97% (inactive) |  |
| N#Cc1cc([N+](=O)[O-])ccc1Oc1cccc(/C=N/NC(=O)c2ccc(Cl)cc2)c1 |  | 20 µM (active) |
| Cc1ccc(CNC(=O)CCc2c(C)nn(-c3ccc(N4CCCC4)nn3)c2C)cc1 | -1.47% (inactive) |  |
| O=C(CCn1c(=O)c2sccc2n(Cc2ccc(F)cc2)c1=O)NCc1ccc2c(c1)OCO2 | 2.68% (inactive) |  |
| Cc1ccc2nc(COc3cccc(NC(=O)c4cccc(Cl)c4)c3)cc(=O)n2c1 | -16.6% (inactive) |  |
| Cc1nnc(SCC(=O)N/N=C/c2cn(-c3ccccc3)nc2-c2ccc(F)cc2)n1-c1ccccc1 | -3.1% (inactive) |  |
| COCCN(CCOC)S(=O)(=O)c1ccc(C(=O)Nc2nc3c(s2)CCc2ccccc2-3)cc1 | -1.58% (inactive) |  |
| O=C(COc1ccc([N+](=O)[O-])cc1)Nc1ccc(N2CCCC2)cc1 |  | 7.94 µM (active) |
| COC(=O)COc1ccc2oc(=O)cc(C)c2c1 | -6.25% (inactive) |  |
| COc1ccc(OC)c(C2C3=C(N=c4s/c(=C\c5cccc(O)c5)c(=O)n42)c2ccccc2CC3)c1 (stereo not drawn) |  | 3.16 µM (active) |
| CCOc1ccc(C2C(C(=O)Nc3ccc(Cl)cc3)=C(C)Nc3nc(C(F)(F)F)nn32)cc1 (stereo not drawn) | 3.69% (inactive) |  |
| Fc1cccc(-n2ncc3c2ncn2nc(-c4ccccc4Cl)nc32)c1 | -11.9% (inactive) |  |
| CCC(=O)N1c2ccccc2CC1C(=O)N1CCN(c2ccccc2)CC1 (stereo not drawn) | 7.34% (inactive) |  |
| COC(=O)CN(C(=S)Nc1ccc(Cl)cc1)C1CC(=O)N(c2ccc(OC)cc2)C1=O (stereo not drawn) | -5.17% (inactive) |  |
| Cc1cccc(N2CCN(C(=O)Cn3ncc4c5ccccc5n(C)c4c3=O)CC2C)c1 (stereo not drawn) | 2.09% (inactive) |  |
| CCn1c(=N)c(S(=O)(=O)c2ccc(F)cc2)cc2c(=O)n3ccccc3nc21 |  | 20 µM (active) |
| Cc1ccc(NC(=O)NC(C)c2c(-n3cccc3)sc(C)c2C)c(C)c1 (stereo not drawn) | -10.8% (inactive) |  |
| Cc1[nH]nc(-c2ccc(OCc3cnn(-c4ccccc4)c3)cc2O)c1Oc1ccc(Cl)cc1 |  | 10 µM (active) |

| SMILES | max response, negative = inhibition | Potency |
| --- | --- | --- |
| COc1cccc(C(=O)Nc2ccc3oc(-c4ccc5ccccc5c4)nc3c2)c1 |  | 12.6 µM (active) |
| CC(=O)c1c(C)[nH]c(C(=O)OCC(=O)Nc2cc(S(=O)(=O)N3CCCCC3)ccc2C)c1C | 9.33% (inactive) |  |
| CCc1ccc2c(c1)C1(NN=C(c3ccccc3)S1)C(=O)N2 (stereo not drawn) | -24.1% (inactive) |  |
| CCOc1ccc(CNC(=O)c2cc(-c3ccc(Cl)s3)nc3ccccc23)cc1 | -5.14% (inactive) |  |
| O=C(CSc1nc2ccccc2[nH]1)N/N=C/C=C\c1ccccc1[N+](=O)[O-] | 10.4% (inactive) |  |
| CCC(=O)N1CCc2cc(Br)cc(S(=O)(=O)Nc3ccc(C)cc3C)c21 | -1.34% (inactive) |  |
| CCN(Cc1ccccc1)S(=O)(=O)c1ccc2c(c1)CCCN2C(C)=O | 12.3% (inactive) |  |
| CCOC(=O)c1c(NC(=O)c2cccs2)sc(C)c1C | 6.07% (inactive) |  |
| COc1ccc(-c2c(C)cc3oc(=O)cc(-c4ccccc4)c3c2C)cc1OC | -25.9% (inactive) |  |
| CN(c1ccc(C(=O)NCc2ccccn2)cc1)S(C)(=O)=O | -4.77% (inactive) |  |
| Nc1ccc(C(=O)OCC(=O)NC2CCCc3ccccc32)cc1[N+](=O)[O-] (stereo not drawn) | -1.06% (inactive) |  |
| CSc1ccc(CCNC(=O)C2CCN(c3nnc(-n4cccc4)s3)CC2)cc1 |  | 31.6 µM (active) |
| Cc1ccc(-n2nc(C)c(C(=O)O)c2-n2cccc2)cc1 | 1.25% (inactive) |  |
| CCC(C)Nc1oc(-c2ccc(COc3ccc(Cl)cc3)o2)nc1C#N (stereo not drawn) | 2.48% (inactive) |  |
| CCOc1cccc(C(=O)Nc2cccnc2)c1 | 1.56% (inactive) |  |
| Cc1ccc(-c2nc3ccccc3[nH]2)cc1NC(=O)c1sc2ccccc2c1Cl |  | 7.94 µM (active) |
| Cn1cc(/C=C/c2nc3ccccc3c(=O)n2-c2cccc([N+](=O)[O-])c2)c2ccccc21 |  | 10 µM (active) |
| Cc1ccc(CN2COc3cc(C)c4c(oc(=O)c5ccccc54)c3C2)cc1 | -21.8% (inactive) |  |
| COc1cc(C2c3c(oc4ccccc4c3=O)C(=O)N2c2nc(C)c(C)s2)ccc1O (stereo not drawn) | -4.14% (inactive) |  |

| SMILES | max response, negative = inhibition | Potency |
| --- | --- | --- |
| CCOc1ccc(NC(=O)CSc2ncnc3c2sc2ccccc23)cc1 | -8.47% (inactive) | 25.1 µM (active) |
| O=C(NC(=S)Nc1ccc(NC(=O)c2cccs2)cc1)c1ccc([N+](=O)[O-])cc1 |  | 12.6 µM (active) |
| CC1(C)CC(=O)c2c(n(S(=O)(=O)c3ccccc3)c3ccc(NS(=O)(=O)c4ccccc4)cc23)C1 |  | 31.6 µM (active) |
| CC(NC(=O)C(=O)NN=C1CCC(C(C)(C)C)CC1)c1ccccc1 (stereo not drawn) | 14.7% (inactive) |  |
| O=C(CCSCc1ccccc1F)N1CCN(c2ccc(Cl)cc2)CC1 | 2.72% (inactive) |  |
| Cc1cccc(NC(=O)c2ccc3nc(C(C)C)oc3c2)c1C | -5.86% (inactive) |  |
| CCN(CC)CCNC(=O)c1cc2c(=O)oc3ccc(C)cc3c2s1 | -5.21% (inactive) |  |
| CCC(CC)c1nn2cc(-c3ccccc3)nc2s1 | -2.39% (inactive) |  |
| Cc1ccc(S(=O)(=O)NCCC(=O)Nc2ccc(C)c(Cl)c2)cc1C | -0.389% (inactive) |  |
| Cc1csc(NC(=S)Nc2cccc(Cl)c2)n1 | -0.724% (inactive) |  |
| Cc1cc(C)cc(NC(=O)CSc2oc(-c3ccccc3)nc2S(=O)(=O)c2ccc(Cl)cc2)c1 | -6.39% (inactive) |  |
| COc1ccc(OC)c2sc(N3CCN(C(=O)C4COc5ccccc5O4)CC3)nc12 (stereo not drawn) | -0.959% (inactive) |  |
| Cc1ccc(N2CCN(C(=O)CCc3c(C)nc4c(c3C)c(=O)n(C)c(=O)n4C)CC2)c(C)c1 | 6.51% (inactive) |  |
| Cc1ccc(-n2ncc3c(N4CCC(C(N)=O)CC4)ncnc32)cc1 | 17.2% (inactive) |  |
| CCN(C(=O)CSc1nnc(C)n2c1cc1occc12)c1ccccc1 | -4.51% (inactive) |  |
| O=C(NCC1CCCO1)/C(=C\c1ccco1)NC(=O)c1ccccc1 (stereo not drawn) | -0.97% (inactive) |  |
| CCOc1cccc(CNC(=O)c2ccc(N3CCCC3)c(NC(=O)Nc3ccccc3CC)c2)c1 | -7.71% (inactive) |  |
| COc1ccc(CNC(=O)CSCc2nc(-c3ccccc3F)oc2C)cc1 | -2.99% (inactive) |  |
| COc1cccc(NC(=O)C(Sc2nc3ccccc3c(=O)n2CC(C)C)c2ccccc2)c1 (stereo not drawn) |  | 5.01 µM (active) |
